From PubChem
p97 ATPase inh: inhibitors of human p97 ATPase | P55072 | recombinant p97 ATPase, Kinase-Glo ATP luminescence, 3 h | inhibition, % at 8 µM | 220,000 tested, 0.42% active; in the data active = inhibition above about 15%
Target sequence (P55072 whole entry, looked up): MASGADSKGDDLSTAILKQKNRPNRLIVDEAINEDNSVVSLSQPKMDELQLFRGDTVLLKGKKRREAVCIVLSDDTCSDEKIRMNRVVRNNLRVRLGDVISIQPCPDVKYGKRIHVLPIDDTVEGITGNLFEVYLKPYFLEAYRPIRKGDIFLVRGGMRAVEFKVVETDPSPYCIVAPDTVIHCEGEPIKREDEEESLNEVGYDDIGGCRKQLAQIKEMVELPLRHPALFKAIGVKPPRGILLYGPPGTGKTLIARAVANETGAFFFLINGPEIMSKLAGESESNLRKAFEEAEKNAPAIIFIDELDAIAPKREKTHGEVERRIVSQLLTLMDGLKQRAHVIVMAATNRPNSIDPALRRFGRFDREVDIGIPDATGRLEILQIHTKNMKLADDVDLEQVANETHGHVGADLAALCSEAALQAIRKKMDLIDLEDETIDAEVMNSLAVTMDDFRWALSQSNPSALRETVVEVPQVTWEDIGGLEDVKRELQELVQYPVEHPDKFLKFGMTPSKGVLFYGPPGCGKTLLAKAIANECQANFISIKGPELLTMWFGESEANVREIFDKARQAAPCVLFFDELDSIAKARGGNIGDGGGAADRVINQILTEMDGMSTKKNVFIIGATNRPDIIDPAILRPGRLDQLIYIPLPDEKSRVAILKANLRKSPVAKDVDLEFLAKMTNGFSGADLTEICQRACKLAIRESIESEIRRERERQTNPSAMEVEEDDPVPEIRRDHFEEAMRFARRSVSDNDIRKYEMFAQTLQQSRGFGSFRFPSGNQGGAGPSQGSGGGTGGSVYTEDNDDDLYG
PTEN del growth: suppresses growth of cells with PTEN deletion; 140,000 tested, 1.2% active; viability, % at 10 µM; HCT116 PTEN-null viability, CellTiter-Glo, 60 h; hits give low values;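 active = viability at or below a set limit, 4 SD under the median of all tested compounds, cut at about 3.7% in these data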;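 also: PTEN knockout HCT116 line with beta catenin targeted HCT116 as companion control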
bCat KO growth: beta-catenin-lacking colon tumor cell growth suppression. AID 818. 140,000 tested, 1.5% active. HCT116 beta-catenin knockout viability, CellTiter-Glo, 60 h; hits give low values. viability, % at 10 µM;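 active = viability at or under a set limit, the compound median less 4 SD, cut at about 6% in these data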
Lmaj promast: Leishmania major promastigote growth inhibition | Leishmania major promastigotes, resazurin fluorescence viability | inhibition, % at 10 µM | 200,000 tested, 9% active | AID 1063; in the data active = inhibition above about 50%;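 also: promastigotes grown with compound for 44 hours at 28 °C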
Insulin prom inh: TRM-6 insulin promoter activity inhibition | inhibition, % at 2 µM | TRM-6 cells (human fetal islet line), insulin promoter-eGFP reporter, imaging; reporter expression induced with tamoxifen | 130,000 tested, 0.9% active | AID 1273;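 active = inhibition above the mean plus 3 SD, with well images judged a real hit on visual review, cut at about 60% in these data, passing the limit was not always enough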
ROMK mod: modulates human ROMK potassium channel activity; P48048; Tet-inducible ROMK, thallium flux fluorescence; actives lie on both sides; B-score at 10 µM; 130,000 tested, 2% active;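 active = signal ratio slope over the read window, or its plate-corrected B-score, at least 3 SD from the plate mean, either direction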;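 also: B-score of the F/F0 ratio slope over 7 to 12 s after thallium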
Each line names hits and unclear results; the compound was inactive in the other large screens. The list is not random: actives were taken first. Their share in the collection is about 10%.

CN1CCN(c2ccccc2NC(=O)c2cc3ccccc3o2)CC1	Lmaj promast 68 (no result: ROMK mod)
CCc1ccc(N(CC(=O)NCc2ccc(F)cc2)C(=O)c2csnn2)cc1	none (no result: PTEN del growth, bCat KO growth)
CCOc1cccc(OCCNC2CCCC2)c1	Lmaj promast 80.0 (no result: PTEN del growth, bCat KO growth, Insulin prom inh)
O=C(Nc1ccccc1)N1CCCCC1c1cccnc1 (stereo unspecified)	Lmaj promast 77
O=C(NC(=S)Nc1cccc(Cl)c1N1CCCCC1)c1ccc2c(c1)OCCO2	Lmaj promast 97 (no result: ROMK mod)
COC(=O)c1ccc(C)c(NS(=O)(=O)c2ccc3c(c2)OCCO3)c1	Lmaj promast 100.2 (no result: ROMK mod)
COc1ccc(-c2cn[nH]c2N)c(OC)c1	Insulin prom inh 84 (no result: ROMK mod)
O=[N+]([O-])c1ccc(N=Nc2ccc(O)cc2O)cc1	PTEN del growth 2.4, bCat KO growth 1.9
COc1ccc(OC)c(/C=N/NC(=O)CNC(=O)c2ccc(S(=O)(=O)N3CCOCC3)cc2)c1	Lmaj promast 65
CC(C)CCOc1ccc(C(=O)N2CCCC2C(=O)O)cc1 (stereo unspecified)	none (no result: PTEN del growth, bCat KO growth, Insulin prom inh)
COc1ccc(C2c3c(-c4ccccc4O)n[nH]c3C(=O)N2CCc2ccc(OC)c(OC)c2)cc1 (stereo unspecified)	Lmaj promast 89.3 (no result: Insulin prom inh, ROMK mod)
Cc1nn(Cc2cccc(F)c2)c(C)c1NC(=O)c1c(Cl)cnn1C	none (no result: ROMK mod)
CC(C(=O)N1CCN(Cc2ccc3c(c2)OCO3)CC1)c1ccc([N+](=O)[O-])cc1 (stereo unspecified)	Lmaj promast 80 (no result: PTEN del growth, bCat KO growth, Insulin prom inh)
O=S(=O)(c1ccccc1)N(CC1CO1)c1cccc2ccccc12 (stereo unspecified)	none (no result: PTEN del growth, bCat KO growth, Insulin prom inh)
CN(C)c1ccc(NC(=O)c2ccc(Cn3cc([N+](=O)[O-])cn3)cc2)cc1	none (no result: PTEN del growth, bCat KO growth)
OCc1cn(-c2ccccc2)nc1-c1ccc(-c2nn(-c3ccccc3)cc2CO)cc1	none
Cc1cc(C)cc(NS(=O)(=O)c2ccc(NC(=S)NC(=O)c3ccc(Br)o3)cc2)c1	Lmaj promast 95.2 (no result: ROMK mod)
O=C(NCCOC(=O)c1ccc(Cl)c(S(=O)(=O)N2CCCCC2)c1)c1ccncc1	Lmaj promast 51.4
CCOC(=O)C(=O)C1=C(N2CCOCC2)/C(=C\c2ccc(F)cc2)CC1	Lmaj promast 71 (no result: ROMK mod)
COCCn1c(=NC(=O)c2ccc(S(=O)(=O)N3CCc4ccccc4C3)cc2)sc2cc(OC)ccc21	none
CCOc1cc(/C=C2/SC(=S)N(C)C2=O)ccc1Oc1ccc([N+](=O)[O-])cc1[N+](=O)[O-]	Lmaj promast 63 (no result: PTEN del growth, bCat KO growth)
CC(=O)N1CCN(c2ccc(Nc3ncnc4c3oc3ccccc34)cc2)CC1	Lmaj promast 62 (no result: Insulin prom inh, ROMK mod)
CCCCN(Cc1ccco1)C(=O)Cn1ncc2c(=O)oc3ccc(C)cc3c21	none (no result: Insulin prom inh, ROMK mod)
O=C(COc1ccccc1)NNc1nc2c(F)cc(F)cc2s1	none (no result: PTEN del growth, bCat KO growth)
O=C(NC1CCCC1)C(c1ccccc1)N(Cc1ccc2c(c1)OCO2)C(=O)Cc1cccs1 (stereo unspecified)	Lmaj promast 82.1 (no result: ROMK mod)
CCN(Cc1ccccc1)c1ccc(N=Nc2nn(C)c(C)c2[N+](=O)[O-])cc1	none (no result: Insulin prom inh, ROMK mod)
CCc1cccc(CC)c1N1C(=O)c2cc(N3CCOCC3)c([N+](=O)[O-])cc2C1=O	Lmaj promast 84
O=C1C=CC(O)(c2cc(=O)c3c(O)cc(O)cc3o2)C=C1	PTEN del growth 1.3, bCat KO growth 1.1, Lmaj promast 70.0
COc1cccc(C2=NCCc3cc4c(cc32)OCO4)c1OC	none
COc1c(C)cc(C(=O)C2CCCN(Cc3cccc4nccnc34)C2)cc1C (stereo unspecified)	Lmaj promast 99 (no result: PTEN del growth, bCat KO growth, Insulin prom inh)
COC(=O)Cn1c(C(=O)N2CCCC2)cc2c1C[C@H]1CN(C(=O)c3ccccc3)[C@@](Cc3ccc(F)cc3)(C(=O)OC)[C@@H]21	none
CC(=O)Nc1ccc(-c2csc(NC(=O)CCCc3cccs3)n2)cc1	Lmaj promast 75 (no result: ROMK mod)
O=C(Nc1nc2ccc(F)cc2s1)C1CCN(S(=O)(=O)c2cc([N+](=O)[O-])ccc2Cl)CC1	Lmaj promast 99
Cc1cc2c3c(c1)C1(C(=O)N3C(C)(C)CC2C)C(C#N)=C(N)OC2=C1C(=O)CC(C)(C)C2 (stereo unspecified)	none
O=C(NCc1ccco1)c1nn2c(C(F)(F)F)cc(-c3cccs3)nc2c1Br	Lmaj promast 100 (no result: ROMK mod)
CCOc1ccc(NS(=O)(=O)c2cc(NC(=O)c3ccc(C)cc3)ccc2Cl)cc1	none
Cn1c(=O)c2ncn(CC(=O)Nc3nc(-c4ccc(Cl)cc4)cs3)c2n(C)c1=O	none (no result: PTEN del growth, bCat KO growth)
COc1cc(/C=N/NC(=O)C2CCN(CC(O)COCc3ccccc3)CC2)ccc1O (stereo unspecified)	none (no result: PTEN del growth, bCat KO growth, Insulin prom inh)
